Results reported in the supplement of paper PMC10849652.
Of roughly 7,900 targets only a part is listed; those with a hit were picked by preference. About 0.6% of all pairs of compound and target were hits.

Assays:
Experiment in all cases: log2 fold change, soluble protein after heating vs DMSO (PISA); higher = thermal stabilisation; K562 cells, 10 uM, 30 min; active = over 0.2 and 3.5 SD of the protein, either way, in both replicates (recomputed)
[1] = compound: CS(=O)(=O)c1ccc(-c2cnc(N)c(C(=O)Nc3ccccc3)n2)cc1
Outline: (§1)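 K562 cells at 2×10^6 cells/mL were exposed to 10 μM compound for 30 min, then aliquots were heated for 3 min across 48°C-58°C, pooled, and extracted in PBS containing 0.5% NP-40 at 4°C. The supernatant after 21,000xg for 90 min was taken as soluble protein and measured by TMTpro 16plex LC-MS/MS with channel sums equalised. Thermal stability is reported relative to control samples, with values from duplicates. Fold changes are given on a log2 scale.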

[2] = compound: C[C@@H](Oc1cc(-c2cnn(C3CCNCC3)c2)cnc1N)c1c(Cl)ccc(F)c1Cl [crizotinib]
Outline: as §1

[3] = compound: C[C@@H]1COCCN1C2=NC(=NC(=C2)C3(CC3)S(=O)(=O)C)C4=C5C=CNC5=CC=C4
Outline: as §1

[4] = compound: C[C@H](C1=CC=C(C=C1)C(=O)NC2=C3C=CNC3=NC=C2)N
Outline: as §1

[5] = compound: C[C@H](Nc1ncnc2nc[nH]c12)c1cc2cccc(Cl)c2c(=O)n1-c1ccccc1 [duvelisib]
Outline: as §1

[6] = compound: Cc1cc(Nc2cc(CN3CCOCC3)c3nc(C)c(Cc4ccc(Cl)cc4F)n3n2)n[nH]1 [gandotinib]
Outline: as §1

[7] = compound: Cc1cc(Nc2cc(N3CCN(C)CC3)nc(Sc3ccc(NC(=O)C4CC4)cc3)n2)n[nH]1 [tozasertib]
Outline: as §1

[8] = compound: Cc1cc(SCc2sc(-c3ccc(C(F)(F)F)cc3)nc2C)ccc1OCC(=O)O
Outline: as §1

[9] = compound: Cc1ccc(-n2nc(C(C)(C)C)cc2NC(=O)Nc2ccc(OCCN3CCOCC3)c3ccccc23)cc1 [doramapimod]
Outline: as §1

[10] = compound: Cc1ccc(NC(=O)c2ccc(CN3CC[C@H](N(C)C)C3)c(C(F)(F)F)c2)cc1Nc1nccc(-c2cncnc2)n1 [bafetinib]
Outline: as §1

[11] = compound: Cc1cccc(CC(=O)N2CCc3c2ccc(-c2cn(C)c4ncnc(N)c24)c3F)n1
Outline: as §1

[12] = compound: Cc1cn(-c2cc(NC(=O)c3ccc(C)c(Nc4nccc(-c5cccnc5)n4)c3)cc(C(F)(F)F)c2)cn1 [nilotinib]
Outline: as §1

[13] = compound: Cc1nc(Nc2n[nH]c3c2CN(C(=O)N[C@H](CN(C)C)c2ccccc2)C3(C)C)c2sccc2n1
Outline: as §1

[14] = compound: Cc1nc(Nc2ncc(C(=O)Nc3c(C)cccc3Cl)s2)cc(N2CCN(CCO)CC2)n1 [dasatinib]
Outline: as §1

[15] = compound: Cc1ncc(-c2ccnc(Nc3ccc(S(C)(=O)=O)cc3)n2)n1C(C)C
Outline: as §1

[16] = compound: Cn1cc(-c2ccc3c(c2)CCN3C(=O)Cc2cccc(C(F)(F)F)c2)c2c(N)ncnc21
Outline: as §1

[17] = compound: Cn1cncc1[C@@](N)(c1ccc(Cl)cc1)c1ccc2c(c1)c(-c1cccc(Cl)c1)cc(=O)n2C [tipifarnib]
Outline: as §1

[18] = compound: FC(F)(F)c1ccc(/C=C/c2nc(COc3ccc(CCCCn4ccnn4)cc3)co2)cc1 [mubritinib]
Outline: as §1

[19] = compound: Cc1ccc(C(=O)N(CCCN)[C@@H](c2nc3cc(Cl)ccc3c(=O)n2Cc2ccccc2)C(C)C)cc1 [ispinesib]
Outline: as §1

[20] = compound: Cn1cc(-c2ccc3nnc(C(F)(F)c4ccc5ncccc5c4)n3n2)cn1
Outline: as §1

Measured: log2 fold change

GTF3A (UniProt Q92664)
Sequence of UniProt Q92664 (Q92664 whole entry, looked up): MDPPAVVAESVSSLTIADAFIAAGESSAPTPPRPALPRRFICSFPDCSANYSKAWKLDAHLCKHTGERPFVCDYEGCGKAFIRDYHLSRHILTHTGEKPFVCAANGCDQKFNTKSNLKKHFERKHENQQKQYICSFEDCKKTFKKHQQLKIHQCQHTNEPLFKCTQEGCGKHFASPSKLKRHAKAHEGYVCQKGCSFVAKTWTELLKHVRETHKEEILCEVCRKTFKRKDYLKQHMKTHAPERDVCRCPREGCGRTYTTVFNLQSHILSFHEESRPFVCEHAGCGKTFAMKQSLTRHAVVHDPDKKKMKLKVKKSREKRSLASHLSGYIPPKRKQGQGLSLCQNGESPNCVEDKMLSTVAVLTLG
inactive: [1] -0.002 | [2] -0.145 | [3] 0.015 | [4] 0.078 | [5] 0.019 | [6] 0.023 | [7] -0.025 | [8] 0.023 | [9] -0.001 | [10] -0.113 | [11] -0.026 | [12] 0.042 | [13] -0.219 | [14] -0.137 | [15] -0.031 | [16] 0.023 | [17] -0.12 | [18] 0.06

FUT8 (UniProt Q9BYC5)
inactive: [1] 0.018 | [2] -0.235 | [3] 0.077 | [4] -0.011 | [5] -0.007 | [6] 0.034 | [7] -0.14 | [8] 0.178 | [9] -0.017 | [19] -0.148 | [10] -0.062 | [11] -0.042 | [12] -0.008 | [13] 0.006 | [14] 0.031 | [15] 0.054 | [16] -0.276 | [20] 0.022 | [18] -0.037

FDPS (UniProt P14324)
Sequence of UniProt P14324 (P14324 whole entry, looked up): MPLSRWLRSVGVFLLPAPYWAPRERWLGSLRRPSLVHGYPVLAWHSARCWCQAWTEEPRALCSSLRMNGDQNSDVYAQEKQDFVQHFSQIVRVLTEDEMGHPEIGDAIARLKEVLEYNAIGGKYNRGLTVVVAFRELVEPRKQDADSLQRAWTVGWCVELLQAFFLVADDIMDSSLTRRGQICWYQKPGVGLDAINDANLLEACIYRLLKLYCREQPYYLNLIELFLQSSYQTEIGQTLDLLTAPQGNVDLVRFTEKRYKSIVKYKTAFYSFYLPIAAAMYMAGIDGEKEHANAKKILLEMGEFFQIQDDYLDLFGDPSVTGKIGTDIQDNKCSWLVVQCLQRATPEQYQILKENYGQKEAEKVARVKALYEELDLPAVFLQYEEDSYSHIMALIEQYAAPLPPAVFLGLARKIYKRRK
inactive: [1] 0.07 | [3] 0.073 | [4] 0.117 | [5] 0.059 | [6] -0.091 | [7] -0.193 | [8] 0.222 | [9] 0.004 | [10] 0.057 | [11] 0.204 | [12] -0.156 | [13] 0.035 | [14] -0.392 | [15] -0.027 | [16] 0.209 | [20] 0.441 | [17] -0.258 | [18] 0.39
active: [2] -0.768 | [19] -0.493

HMOX2 (UniProt P30519)
Sequence of UniProt P30519 (P30519 whole entry, looked up): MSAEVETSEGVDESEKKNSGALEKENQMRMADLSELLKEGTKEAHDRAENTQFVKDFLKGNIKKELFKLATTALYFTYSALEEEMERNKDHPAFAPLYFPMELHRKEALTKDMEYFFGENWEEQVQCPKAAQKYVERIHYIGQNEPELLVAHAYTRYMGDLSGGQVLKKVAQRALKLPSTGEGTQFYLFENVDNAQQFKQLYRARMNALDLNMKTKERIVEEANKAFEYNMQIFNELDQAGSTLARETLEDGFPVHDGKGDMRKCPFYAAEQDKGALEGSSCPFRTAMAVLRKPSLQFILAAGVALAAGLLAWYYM
active: [17] 0.27
inactive: [1] 0.07 | [2] -0.03 | [3] 0.022 | [4] 0.008 | [5] 0.011 | [6] 0.017 | [7] -0.007 | [8] 0.041 | [9] 0.062 | [19] -0.028 | [10] 0.006 | [11] 0.048 | [12] 0.002 | [13] -0.08 | [14] -0.141 | [15] -0.006 | [16] 0.067 | [20] 0.003 | [18] 0.062

GATA1 (UniProt P15976)
Sequence of UniProt P15976 (P15976 whole entry, looked up): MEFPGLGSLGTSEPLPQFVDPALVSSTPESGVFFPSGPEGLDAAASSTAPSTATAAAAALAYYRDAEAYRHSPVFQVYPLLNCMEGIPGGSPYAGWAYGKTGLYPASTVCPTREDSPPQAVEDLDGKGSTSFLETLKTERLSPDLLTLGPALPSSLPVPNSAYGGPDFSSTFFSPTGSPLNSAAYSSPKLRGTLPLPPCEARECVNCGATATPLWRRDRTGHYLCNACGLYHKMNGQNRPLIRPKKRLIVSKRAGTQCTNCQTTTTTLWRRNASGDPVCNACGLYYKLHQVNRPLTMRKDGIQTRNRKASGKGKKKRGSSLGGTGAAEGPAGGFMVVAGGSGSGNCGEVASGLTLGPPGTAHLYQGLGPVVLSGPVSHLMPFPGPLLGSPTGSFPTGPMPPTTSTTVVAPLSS
inactive: [1] 0.03 | [2] 0.16 | [3] -0.032 | [4] 0.046 | [5] -0.061 | [6] 0.112 | [7] 0.031 | [8] -0.071 | [9] 0.017 | [19] -0.063 | [10] -0.09 | [11] 0.007 | [12] 0.028 | [13] 0.033 | [14] 0.157 | [15] -0.008 | [16] -0.084 | [20] -0.017 | [17] -0.015 | [18] -0.033

FDFT1 (UniProt P37268)
Sequence of UniProt P37268 (P37268 whole entry, looked up): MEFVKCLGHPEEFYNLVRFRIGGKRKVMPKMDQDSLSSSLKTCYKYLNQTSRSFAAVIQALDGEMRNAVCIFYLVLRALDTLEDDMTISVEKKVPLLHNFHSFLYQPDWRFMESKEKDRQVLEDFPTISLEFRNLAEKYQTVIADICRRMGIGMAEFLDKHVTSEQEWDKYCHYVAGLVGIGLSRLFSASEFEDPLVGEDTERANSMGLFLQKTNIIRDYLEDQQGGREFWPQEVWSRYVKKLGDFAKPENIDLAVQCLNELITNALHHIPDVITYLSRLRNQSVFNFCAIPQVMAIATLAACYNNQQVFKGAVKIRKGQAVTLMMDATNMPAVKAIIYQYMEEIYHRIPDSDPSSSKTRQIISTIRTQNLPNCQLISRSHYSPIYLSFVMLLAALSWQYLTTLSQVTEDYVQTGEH
inactive: [1] -0.009 | [2] 0.105 | [3] -0.032 | [4] -0.065 | [6] 0.061 | [7] -0.032 | [8] 0.174 | [9] 0.02 | [19] 0.077 | [10] 0.01 | [11] 0.016 | [12] 0.12 | [13] 0.071 | [14] 0.023 | [15] -0.019 | [16] 0.111 | [20] -0.047 | [17] 0.089 | [18] 0.022
active: [5] 0.32

IFNGR1 (UniProt P15260)
inactive: [1] 0.135 | [3] -0.1 | [4] 0.068 | [5] -0.059 | [6] -0.053 | [7] -0.19 | [8] -0.162 | [19] -0.041 | [10] -0.262 | [11] -0.027 | [12] 0.075 | [13] -0.015 | [14] 0.154 | [15] -0.126 | [16] 0.123 | [20] -0.123 | [17] 0.119 | [18] 0.299

FGG (UniProt P02679)
Sequence of UniProt P02679 (P02679 whole entry, looked up): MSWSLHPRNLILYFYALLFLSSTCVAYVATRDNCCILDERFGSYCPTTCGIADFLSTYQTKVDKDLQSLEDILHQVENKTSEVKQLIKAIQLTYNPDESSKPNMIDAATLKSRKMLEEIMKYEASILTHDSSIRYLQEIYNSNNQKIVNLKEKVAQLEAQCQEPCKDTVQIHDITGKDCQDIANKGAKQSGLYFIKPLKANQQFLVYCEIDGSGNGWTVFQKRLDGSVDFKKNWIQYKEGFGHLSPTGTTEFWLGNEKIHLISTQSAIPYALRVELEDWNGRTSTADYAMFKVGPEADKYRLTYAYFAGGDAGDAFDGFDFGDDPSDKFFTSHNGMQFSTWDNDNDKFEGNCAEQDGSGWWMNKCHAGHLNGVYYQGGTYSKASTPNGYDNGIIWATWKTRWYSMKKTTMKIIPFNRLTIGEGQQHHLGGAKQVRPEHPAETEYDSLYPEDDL
inactive: [6] -0.153 | [19] -0.052 | [11] 0.165 | [20] -0.018 | [17] 0.127

HS1BP3 (UniProt Q53T59)
Sequence of UniProt Q53T59 (Q53T59 whole entry, looked up): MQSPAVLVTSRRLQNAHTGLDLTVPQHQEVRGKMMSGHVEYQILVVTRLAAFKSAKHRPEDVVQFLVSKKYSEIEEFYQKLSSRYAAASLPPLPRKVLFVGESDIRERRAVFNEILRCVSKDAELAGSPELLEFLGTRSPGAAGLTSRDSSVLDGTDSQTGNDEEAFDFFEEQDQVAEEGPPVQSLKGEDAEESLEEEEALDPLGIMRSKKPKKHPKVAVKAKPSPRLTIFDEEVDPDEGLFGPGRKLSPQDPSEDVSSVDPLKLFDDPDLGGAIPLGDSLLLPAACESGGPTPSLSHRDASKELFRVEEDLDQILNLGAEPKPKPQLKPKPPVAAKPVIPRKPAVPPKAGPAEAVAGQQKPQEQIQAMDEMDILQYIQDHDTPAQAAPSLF
inactive: [1] 0.06 | [2] -0.044 | [3] 0.028 | [4] 0.143 | [5] 0.096 | [8] -0.012 | [9] 0.089 | [19] -0.165 | [10] -0.022 | [12] -0.023 | [13] -0.104 | [14] -0.047 | [15] -0.029 | [16] 0.062 | [20] -0.067 | [17] -0.038

H3-3A (UniProt P84243)
inactive: [1] 0.082 | [4] 0.038 | [5] -0.184 | [7] -0.066 | [8] 0.106 | [10] -0.046 | [12] -0.038 | [13] -0.123 | [14] -0.133 | [15] -0.067 | [16] 0.08 | [17] -0.261 | [18] 0.236

GSTT1 (UniProt P30711)
Sequence of UniProt P30711 (P30711 whole entry, looked up): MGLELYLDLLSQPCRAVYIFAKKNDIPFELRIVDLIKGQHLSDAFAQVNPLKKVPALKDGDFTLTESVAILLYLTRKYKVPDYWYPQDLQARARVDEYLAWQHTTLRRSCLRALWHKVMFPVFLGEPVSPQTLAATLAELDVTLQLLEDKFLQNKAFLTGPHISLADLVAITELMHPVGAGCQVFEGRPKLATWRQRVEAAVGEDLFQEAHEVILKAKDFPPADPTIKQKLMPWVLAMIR
inactive: [3] 0.19 | [4] 0.002 | [5] 0.1 | [6] 0.19 | [7] 0.017 | [8] -0.061 | [9] -0.003 | [19] 0.026 | [10] -0.019 | [11] -0.144 | [12] 0.056 | [13] -0.019 | [14] 0.143 | [15] -0.033 | [16] 0.014 | [20] 0.043 | [17] -0.065 | [18] 0.012
active: [2] 0.332

IGF2 isoform 3 (UniProt P01344)
Sequence of UniProt P01344 (P01344 whole entry, looked up): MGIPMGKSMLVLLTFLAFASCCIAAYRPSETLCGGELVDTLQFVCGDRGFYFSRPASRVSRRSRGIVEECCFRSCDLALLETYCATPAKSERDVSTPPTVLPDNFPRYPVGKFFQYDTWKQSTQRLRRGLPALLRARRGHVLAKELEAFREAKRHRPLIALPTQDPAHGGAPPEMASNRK
inactive: [2] -0.07 | [5] 0.175 | [8] 0.03 | [9] -0.13 | [14] 0.019

HNRNPUL1 (UniProt M0R247)
inactive: [1] -0.057 | [2] 0.151 | [4] 0.722 | [5] 0.673 | [7] -0.187 | [8] -0.374 | [9] -0.014 | [12] 0.061 | [13] -0.13 | [14] 0.206 | [15] 0.025 | [16] -0.024 | [17] 0.259

HNRNPK isoform 3 (UniProt P61978)
inactive: [1] -0.056 | [2] -0.009 | [3] -0.237 | [5] 0.038 | [6] -0.082 | [7] 0.004 | [8] -0.037 | [9] 0.05 | [19] 0.014 | [10] 0.003 | [11] -0.18 | [12] -0.115 | [13] -0.022 | [14] 0.021 | [15] 0.143 | [20] -0.002 | [18] -0.101

HBZ, A0A494C057
inactive: [10] -0.015 | [12] 0.171 | [13] -0.035 | [15] 0.127 | [18] -0.08

FUNDC1 (UniProt Q8IVP5)
Sequence of UniProt Q8IVP5 (Q8IVP5 whole entry, looked up): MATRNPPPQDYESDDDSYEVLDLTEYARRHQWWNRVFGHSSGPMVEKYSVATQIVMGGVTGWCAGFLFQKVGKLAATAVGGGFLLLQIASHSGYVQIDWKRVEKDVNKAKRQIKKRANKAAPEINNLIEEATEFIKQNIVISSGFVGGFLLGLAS
inactive: [1] 0.046 | [10] -0.169 | [17] 0 | [18] 0.066

FCHO1 (UniProt O14526)
inactive: [1] 0.033 | [2] -0.118 | [3] 0.158 | [4] 0.161 | [5] -0.039 | [7] 0.043 | [8] 0.109 | [9] -0.009 | [19] -0.264 | [12] -0.118 | [13] -0.067 | [14] -0.275 | [15] -0.127 | [16] 0.079 | [20] 0.033 | [17] -0.119 | [18] -0.003

HDAC10 (UniProt Q969S8)
Sequence of UniProt Q969S8 (Q969S8 whole entry, looked up): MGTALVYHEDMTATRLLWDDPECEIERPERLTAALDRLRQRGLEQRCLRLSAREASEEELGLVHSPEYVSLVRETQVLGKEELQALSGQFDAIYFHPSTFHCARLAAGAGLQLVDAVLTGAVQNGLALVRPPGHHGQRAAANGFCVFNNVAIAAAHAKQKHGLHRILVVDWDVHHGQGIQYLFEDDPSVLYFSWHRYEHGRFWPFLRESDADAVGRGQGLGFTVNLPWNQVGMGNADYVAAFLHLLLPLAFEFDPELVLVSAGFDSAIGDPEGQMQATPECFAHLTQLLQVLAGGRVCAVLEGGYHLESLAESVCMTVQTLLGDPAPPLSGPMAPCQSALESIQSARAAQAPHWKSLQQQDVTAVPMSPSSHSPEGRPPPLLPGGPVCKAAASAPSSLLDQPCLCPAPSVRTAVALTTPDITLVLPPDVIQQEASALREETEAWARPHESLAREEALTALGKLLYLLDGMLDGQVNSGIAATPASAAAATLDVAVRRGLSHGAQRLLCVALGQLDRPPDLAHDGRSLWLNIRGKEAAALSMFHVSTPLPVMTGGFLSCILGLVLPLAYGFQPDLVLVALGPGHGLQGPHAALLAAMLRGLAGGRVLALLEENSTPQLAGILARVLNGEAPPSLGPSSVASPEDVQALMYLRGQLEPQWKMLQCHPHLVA
inactive: [4] -0.045 | [5] 0.04 | [6] 0.008 | [7] -0.113 | [8] 0.042 | [19] 0.065 | [10] -0.255 | [11] -0.073 | [12] -0.118 | [13] -0.075 | [14] -0.027 | [15] -0.08 | [16] 0.071 | [20] 0.001 | [17] 0.046 | [18] 0.116

FBXO9 (UniProt Q9UK97)
Sequence of UniProt Q9UK97 (Q9UK97 whole entry, looked up): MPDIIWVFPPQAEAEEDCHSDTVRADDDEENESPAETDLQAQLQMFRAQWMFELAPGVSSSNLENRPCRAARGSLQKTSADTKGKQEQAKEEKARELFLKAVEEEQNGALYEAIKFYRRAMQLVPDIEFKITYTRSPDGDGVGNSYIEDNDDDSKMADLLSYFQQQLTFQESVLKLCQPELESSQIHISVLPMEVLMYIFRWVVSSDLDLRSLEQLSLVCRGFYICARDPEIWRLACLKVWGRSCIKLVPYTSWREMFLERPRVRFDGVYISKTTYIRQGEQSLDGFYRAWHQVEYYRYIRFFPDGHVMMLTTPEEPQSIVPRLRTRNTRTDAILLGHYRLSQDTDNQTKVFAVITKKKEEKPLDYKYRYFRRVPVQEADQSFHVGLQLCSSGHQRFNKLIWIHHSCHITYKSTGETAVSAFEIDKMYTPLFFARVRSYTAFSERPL
inactive: [2] 0.028 | [4] -0.046 | [5] -0.03 | [6] -0.151 | [7] -0.071 | [8] 0.079 | [9] -0.081 | [19] -0.057 | [10] 0.067 | [11] 0.234 | [12] 0.087 | [13] -0.354 | [14] -0.056 | [15] -0.113 | [16] -0.236 | [20] -0.093 | [17] -0.088 | [18] -0.265

FMR1 (UniProt Q06787)
inactive: [1] -0.067 | [2] 0.151 | [4] 0.199 | [6] 0.045 | [9] -0.065 | [19] -0.022 | [11] -0.146 | [16] -0.224 | [20] -0.028 | [17] -0.129 | [18] -0.175
